Most compounds without a hit are left out; they make up all but 2.3% or so of the library.
ANO1 block – inhibitors of mouse TMEM16A calcium-activated chloride channel | HEK293 TMEM16A/YFP iodide influx fluorescence, ionomycin | normalized B-score (activity score, 25-100; higher = stronger inhibition) at 10 µM | 310,000 tested, 1.2% active;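 active means ratio plate-corrected score three or more library SD toward inhibition, starting fluorescence score within five deviations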;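 further: score derived from kinetic fluorescence span divided by baseline fluorescence per well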
TMEM16A act – activators or potentiators of mouse TMEM16A chloride channel. Q8BHY3. HEK293 TMEM16A/YFP-H148Q/I152L, iodide quench fluorescence; stronger effect = lower value. B-score at 10 µM. 340,000 tested, 0.3% active. AID 623877;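 active means fluorescence-ratio B-score plate-corrected deviation score at least 3 library SD below zero, with starting fluorescence score within 5 deviations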;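 further: channel opened by trigger with iodide after compound preincubation; score built on the fluorescence ratio of max minus min over baseline; more negative score means more quench and so TMEM16A activation or potentiation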
CHT allo act – allosteric activators of human choline transporter CHT; AID 488977; CHT-expressing cells, membrane potential dye, choline EC20; stronger effect = higher value; LV-AA mutant CHT in HEK293 cells; B-score at 10 µM; 310,000 tested, 0.49% active;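 active means initial fluorescence not abnormally high and integrated response B-score, plate-corrected, over 3 SD above library mean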
CHT block – human CHT choline transport inhibition; Q9GZV3; CHT-expressing cells, membrane potential dye, choline response; stronger effect = lower value; B-score at 10 µM; 310,000 tested, 0.86% active;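 active means B-score over 3 SD under the library average, and starting fluorescence ratio not unusually high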;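 further: choline stimulus applied at its EC90 after an EC20 pre-addition; B-score computed on integrated fluorescence ratio after choline addition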
CHT inh conf – human CHT inhibition, confirmatory screen; shares compounds with CHT block; CHT-expressing cells, choline membrane potential dye; LV-to-AA substituted CHT, HEK293 cells; CHT activity remaining % of control (stronger effect = lower value), % at 10 µM; 2,400 tested, 70% active; AID 493221;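 active means choline transporter activity left, mean of duplicates at 10 µM, below buffer-only control mean minus 3 SD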;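 further: depolarization triggered by choline at its EC90 following an EC20 pre-addition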
HEK293 CHT ctr – counter-screen for CHT inhibitors: effect in parental HEK293 cells | shares compounds with CHT block | membrane potential dye, choline response; active = decrease or increase beyond buffer ±3SD | 2,400 tested, 4% active | membrane potential ratio readout (active if shifted either direction beyond buffer ±3SD; no single direction) at 10 µM;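 further: parental cells lack the transporter so any hit is non-specific; ratio is peak minus trough fluorescence over baseline after EC90 choline challenge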
Each line names hits and unclear results; the compound was inactive in the other large screens (follow-up assays come after a bar, where shown).

CCn1c(-c2cc(-c3cccc(OC)c3)nc3ccccc23)n[nH]c1=S	none
COc1ccc(Cl)cc1NC(=O)C1CCCN(c2ncnc3c2nc2n3CCCCC2)C1 (configuration not stated)	CHT block -5.19 | CHT inh conf 57.5% | HEK293 CHT ctr inactive
NC(=O)CCC(=O)N1CCCC(C(=O)c2ccc(C(F)(F)F)cc2)C1 (configuration not stated)	none
Cc1cccc(N2C(=O)C3CCCN3C2=S)c1C (configuration not stated)	none (no result: ANO1 block, CHT allo act, CHT block)
CC1=C(C(=O)Nc2cccc(C(=O)NC3CCCC(C)C3C)c2)SCCO1 (configuration not stated)	CHT block -5.62 | CHT inh conf 56.6% | HEK293 CHT ctr inactive
COc1ccc(-c2nc(C=O)cs2)cc1	CHT block -5.51 | CHT inh conf 23.0% | HEK293 CHT ctr inactive
COc1cc(C(CCN2CCCC(C)C2)c2c(OC)cc(OC)c3c(-c4ccccc4)cc(=O)oc23)cc(OC)c1OC (configuration not stated)	CHT block -8.68 | CHT inh conf 22.1% | HEK293 CHT ctr inactive
CCCCOC(=O)c1ccc(NC(=O)c2cc(Cl)c(Cl)cc2C(=O)O)cc1	CHT block -5.26 | CHT inh conf 61.1% | HEK293 CHT ctr inactive
CCN(CC)CCCN1C=C2C(=O)C(C)(OC(=O)CCC(=O)OC)C(=O)C=C2C=C1C1CC1 (configuration not stated)	CHT block -5.7 | CHT inh conf 45% | HEK293 CHT ctr inactive
NCCCn1c(C(=O)c2ccc(Cl)cc2)c2ccc(C(F)(F)F)cc2[n+]1[O-]	CHT block -5.1 | CHT inh conf 31% | HEK293 CHT ctr 2.2
Cc1ccc(NC(=O)C(=O)Nc2ccc(C)cn2)nc1	none
O=C(O)c1ccccc1NSc1ccccc1[N+](=O)[O-]	CHT block -5.4 | CHT inh conf 62% | HEK293 CHT ctr inactive
Cc1ccc(/C=N/NC(=O)c2cc(-c3ccc(C)o3)[nH]n2)cc1	none
Cc1ccc2nc(-c3ccccc3)cc(C(=O)NCCCn3ccnc3)c2c1	CHT block -11 | CHT inh conf 30% | HEK293 CHT ctr inactive
CC(C)COC(=O)n1c(=O)oc2cc(S(=O)(=O)N3CCCCC3)ccc21	none
O=S(=O)(/N=C(/Nc1cccc2ccccc12)c1ccc(F)cc1)c1ccccc1	none
O=C(C1Cc2ccccc2CN1S(=O)(=O)c1ccc(F)cc1)N1CCCCC1 (configuration not stated)	CHT block -6.29 | CHT inh conf 3.1% | HEK293 CHT ctr inactive
CC1(C)CC(=O)/C(=C(\O)CCCN2C(=O)c3ccccc3C2=O)C(=NCC(=O)O)C1	CHT block -5.41 | CHT inh conf inactive | HEK293 CHT ctr inactive
Cn1c2ccccc2c(=O)c2ccc(-c3ccc4c(c3)OCO4)cc21	none
CC1CCC(NC(=O)c2ccc(NC(=O)CC3SC(N4CCCC4)=NC3=O)cc2)CC1 (configuration not stated)	CHT block -11 | CHT inh conf 11% | HEK293 CHT ctr inactive
Cc1cccc2sc(N(CCCN(C)C)C(=O)c3ccc(Cl)s3)nc12	CHT block -6.8 | CHT inh conf 27% | HEK293 CHT ctr inactive
C(=NN1CCCCCC1)c1ccc2c(c1)OCO2	none (no result: ANO1 block, CHT allo act, CHT block)
CC(Sc1nnc(Cc2cccs2)n1C1CC1)C(=O)NC1CCS(=O)(=O)C1 (configuration not stated)	none (no result: ANO1 block, CHT allo act, CHT block)
Cc1ccc(C(=O)NCc2cccnc2)cc1S(=O)(=O)N1CCCCCC1	none
O=C(c1ccco1)N1CCN(C(=O)c2ccco2)C1=S	none (no result: ANO1 block, CHT allo act, CHT block)
O=C1CC(N2CCN(c3ccc(O)cc3)CC2)C(=O)N1Cc1cccs1 (configuration not stated)	none
CCOc1ccc(-n2c(SCc3nc(-c4cccs4)no3)nnc2-c2ccncc2)cc1	CHT block -5 | CHT inh conf inactive | HEK293 CHT ctr inactive
O=C(NC1CCCCC1)C(c1ccc2ncccc2c1)N(Cc1ccc2c(c1)OCO2)C(=O)c1ccc2c(c1)OCCO2 (configuration not stated)	CHT block -14 | CHT inh conf 30% | HEK293 CHT ctr inactive
CCN(CC)c1ccc(/C=N/NC(=O)Cc2cccs2)c(O)c1	none
CCCCCCn1c(CN2CCN(C(=O)c3ccco3)CC2)nc2c1c(=O)n(C)c(=O)n2C	none
COCCNC(=O)c1ccc2c(=O)n(Cc3ccco3)c(SCC(=O)Nc3ccc(OC)cc3OC)nc2c1	none
Cc1cccc(-c2nc(CN3CCCC(C(=O)NC4CCCCC4)C3)c(C)o2)c1 (configuration not stated)	ANO1 block 25, CHT block -5.7 | CHT inh conf inactive | HEK293 CHT ctr inactive
CN(NS(=O)(=O)c1ccc(Br)cc1)c1nc(C(F)(F)F)nc2ccccc12	ANO1 block 25, CHT block -5.61 | CHT inh conf inactive | HEK293 CHT ctr inactive
O=C(CSc1nnc(-c2ccccc2Br)o1)N1CCOCC1	none
COCCNC(=O)C(=O)NNC(=O)CCc1ccccc1	CHT block -5.48 | CHT inh conf inactive | HEK293 CHT ctr inactive
CC(C)(C)NC(=O)NC(=O)CN1CCN(c2cccc(Cl)c2)CC1	CHT block -6.9 | CHT inh conf 47% | HEK293 CHT ctr inactive
CC(C)C(OC(=O)c1nsc(Cl)c1Cl)C(=O)NCc1ccccc1 (configuration not stated)	none
CC(O)c1cccc(NC(=O)CC(c2ccccc2)c2ccccc2)c1 (configuration not stated)	CHT block -7.52 | CHT inh conf 45.2% | HEK293 CHT ctr inactive
COc1ccccc1-c1nc(C#N)c(N2CCN(Cc3ccccc3)CC2)o1	none
Cc1nc2ccccc2n1S(=O)(=O)c1cc(C(=O)O)ccc1Cl	none
CC1(C)Cc2c(c(-c3ccco3)nc3sc4c(NCCN5CCOCC5)ncnc4c23)CO1	none
CC(Oc1ccccc1F)C(=O)NNC(=O)Cc1ccc(S(=O)(=O)N2CCOCC2)s1 (configuration not stated)	none (no result: ANO1 block, CHT allo act, CHT block)
N#Cc1c(Cl)cccc1N1CCCC1	CHT block -7.19 | CHT inh conf 49.1% | HEK293 CHT ctr inactive
Cc1ccc(CCNC(=O)C2CCN(S(=O)(=O)N3CCOCC3)CC2)cc1	none
CN1Cc2sc(N)c(C#N)c2CC1(C)C	CHT block -8.96 | CHT inh conf 32.9% | HEK293 CHT ctr inactive
CC(CCc1ccc(O)cc1)NCc1ccc(Br)cc1 (configuration not stated)	CHT block -5.14 | CHT inh conf inactive | HEK293 CHT ctr inactive
CCCn1c(C)cc(=O)c2cc(NC(=O)c3ccccn3)ccc21	CHT block -5.1 | CHT inh conf 52.9% | HEK293 CHT ctr 2.79
COc1ccc(S(=O)(=O)N2CCCCC2)cc1NC(=O)C1CC1C (configuration not stated)	none (no result: ANO1 block, CHT allo act, CHT block)
NC(=O)CC(NC(=O)c1ccc(Br)cc1)c1ccc(N2CCCCCCC2)c([N+](=O)[O-])c1 (configuration not stated)	CHT block -5.34 | CHT inh conf 65.1% | HEK293 CHT ctr inactive
CCOC(=O)Cn1nnc(-c2ccccc2)n1	none
Cc1ccc(N(C)C(=O)CC(C)S(=O)(=O)c2ccc3c(c2)NC(=O)CO3)cc1 (configuration not stated)	CHT block -5.7 | CHT inh conf inactive | HEK293 CHT ctr inactive
CC(=O)c1ccc(S(=O)(=O)N2CCN(CCOc3ccccc3)CC2)cc1	none (no result: ANO1 block, CHT allo act, CHT block)
